Data as given in PubChem BioAssay (EPA / NIEHS).
Where “and” joins values, the source holds several entries; their conditions need not be identical. Identical values can stand only once. Records with an inconclusive call do not appear. Where a structure was tested more than once in an assay, its records may differ in their call. Calls of active or inactive are those of the source. How the source made its calls, unless noted: active means hit-call score of the fitted dose curve at least 0.9, where 1 is the maximum; inconclusive means response in the unintended direction; inactive means score below 0.9.

What was measured:
[1] = TOX21_p53_BLA_p2_viability: Viability Assessment in the Tox21 HCT-116 p53 Agonism Beta-lactamase Assay, Phase 2 (AID 2283591);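 further: actives lower the ATP signal meaning cytotoxicity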
Procedure, shortened: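 HCT116 p53-bla cells, 4000/well, dosed after 5 h plating (217-fold dilution of DMSO stocks) and incubated 16 h at 37C. Viability taken as cellular ATP by CellTiter-Glo luminescence after 30 min RT; signal loss marks cytotoxicity.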

[2] = target: Cellular tumor antigen p53 (Homo sapiens) (UniProt P04637); experiment: TOX21_p53_BLA_p2_ratio: Tox21 HCT-116 p53 Agonism Beta-lactamase Assay, Ratio, Phase 2 (AID 2283592)
Procedure, shortened: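 An inducible beta-lactamase reporter in HCT116 cells signals p53 pathway activation. After 16 h chemical exposure at 37C, cells load CCF4-AM substrate for 2 h at room temperature; activity is the cleaved/uncleaved emission ratio relative to DMSO.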

[3] = TOX21_p53_BLA_p3_viability: Viability Assessment in the Tox21 HCT-116 p53 Agonism Beta-lactamase Assay, Phase 3 (AID 2283593);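 further: cells exposed to compound for 16 h before reading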
Procedure, shortened: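 HCT116 cells, 4000/well, dosed 5 h after plating by pin transfer (217-fold dilution from DMSO stock) and incubated 16 h at 37C, 5% CO2. Viability read as ATP luminescence with CellTiter-Glo after 30 min at room temperature.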

[4] = target: Cellular tumor antigen p53 (Homo sapiens) (UniProt P04637); experiment: TOX21_p53_BLA_p3_ratio: Tox21 HCT-116 p53 Agonism Beta-lactamase Assay, Ratio, Phase 3 (AID 2283596)
Procedure, shortened: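 HCT116 p53-bla cells (4000/well) given compound in DMSO (217-fold dilution) after 5 h, incubated 16 h at 37C. CCF4-AM substrate 2 h at room temperature; 460/530 nm emission ratio, gain fitted against DMSO.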

[5] = TOX21_p53_BLA_p4_viability: Viability Assessment in the Tox21 HCT-116 p53 Agonism Beta-lactamase Assay, Phase 4 (AID 2283597);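 further: hits lower the luminescence signal meaning cytotoxicity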
Procedure, shortened: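 Compound exposure of HCT116 cells lasts 16 h at 37C, 5% CO2, with DMSO stocks diluted 217-fold. Cellular ATP is then quantified by CellTiter-Glo luminescence after 30 min at room temperature.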

[6] = target: Cellular tumor antigen p53 (Homo sapiens) (UniProt P04637); experiment: TOX21_p53_BLA_p5_ratio: Tox21 HCT-116 p53 Agonism Beta-lactamase Assay, Ratio, Phase 5 (AID 2283599)
Procedure, shortened: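 HCT-116 p53-bla cells (4000/well) plated 5 h, dosed with compound (217-fold DMSO dilution) for 16 h at 37 C; CCF4-AM substrate 2 h at room temperature. Activity is the 460/530 nm emission ratio (405 nm excitation), fitted in gain-of-signal direction versus DMSO.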

[7] = TOX21_p53_BLA_p5_viability: Viability Assessment in the Tox21 HCT-116 p53 Agonism Beta-lactamase Assay, Phase 5 (AID 2283600)
Procedure, shortened: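 Counter-readout for cytotoxicity: ATP-dependent luminescence from CellTiter-Glo, read in the beta-lactamase wells after 30 min at RT, following a 16 h compound exposure at 37C.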

[8] = CCTE_Harrill_HTTr_Viability_MCF7: CCTE's 6-hour Cell Viability Assessment for the High-Throughput Transcriptomics (HTTr) Platform, in MCF-7 cells cultured in DMEM + 10% fetal bovine serum, Harrill Lab (AID 2284010; active means hit-call score of the fitted dose curve at least 0.9, where 1 is the maximum; inactive means score below 0.9)
Procedure, shortened: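 Cells were dosed with chemicals in an eight-point dilution series, imaged 6 hours later for propidium iodide uptake, and the endpoint was analyzed by bidirectional fitting against DMSO as negative control.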

[9] = CCTE_Harrill_HTTr_Apoptosis_MCF7: CCTE's 6-hour Apoptosis Assessment for the High-Throughput Transcriptomics (HTTr) Platform, in MCF-7 cells cultured in DMEM + 10% fetal bovine serum, Harrill Lab (AID 2284011; active means hit-call score of the fitted dose curve at least 0.9, where 1 is the maximum; inactive means score below 0.9)
Procedure, shortened: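 Cells are dosed with test chemicals at eight concentrations and imaged 6 hours later for caspase-3/7 activity using a green fluorogenic detection reagent. Activity is fitted in both directions against DMSO controls.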

[10] = target: CCAAT/enhancer-binding protein beta (Homo sapiens) (UniProt P17676); experiment: ATG_C_EBP_CIS: Attagene CIS-FACTORIAL HepG2 Assay for human CCAAT/Enhancer Binding Protein (C/EBP) beta (AID 2282927; active means hit-call score of the fitted dose curve at least 0.9, where 1 is the maximum; inactive means score below 0.9); details: HepG2 Attagene cis-factorial transcription factor reporter; actives raise or lower the signal
Procedure, shortened: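 HepG2 transiently transfected with multiplexed reporter units under cis-regulatory promoters reporting endogenous C/EBPb activity. After 24 h exposure, reporter mRNA assayed by RT-PCR, fluorescent labelling, HpaI digestion and capillary electrophoresis; bidirectional fitting versus DMSO.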

[11] = ATG_CMV_CIS: Attagene CIS-FACTORIAL HepG2 Assay for human CMV (Internal Marker) (AID 2282928; active means hit-call score of the fitted dose curve at least 0.9, where 1 is the maximum; inactive means score below 0.9;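 further: endpoint acts as a background internal control marker rather than a target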); details: HepG2 CMV promoter reporter, transcription factor profiling; actives raise or lower the signal
Procedure, shortened: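 CMV internal-marker background readout in transiently transfected HepG2 cells bearing cis-regulated reporter units. Reporter mRNA is measured 24 h after dosing by RT-PCR and capillary electrophoresis, with bidirectional fitting against DMSO.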

[12] = ATG_DR4_LXR_CIS: Attagene CIS-FACTORIAL HepG2 Assay for human Liver X Receptor (LXR), DR4 submotif (AID 2282929; active means hit-call score of the fitted dose curve at least 0.9, where 1 is the maximum; inactive means score below 0.9); details: HepG2 Attagene DR4 cis-reporter, mRNA transcription; actives raise or lower the signal
Procedure, shortened: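 HepG2 cells transiently transfected with cis-promoter-driven multiplexed reporter units (DR4 element) were dosed for 24 h. Reporter mRNA was quantified by RT-PCR, fluorescent primer extension, HpaI digestion and capillary electrophoresis; bidirectional fitting versus DMSO baseline.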

[13] = ATG_AP_2_CIS: Attagene CIS-FACTORIAL HepG2 Assay for human Activator Protein 2 (AP-2) (AID 2282932; active means hit-call score of the fitted dose curve at least 0.9, where 1 is the maximum; inactive means score below 0.9); details: HepG2 AP-2 cis-reporter, Attagene transcription factor profiling; actives raise or lower the signal
Procedure, shortened: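 HepG2 cells transiently transfected with cis-element reporter units and exposed for 24 h. Reporter mRNA measured by RT-PCR, FAM labelling, HpaI digestion and capillary electrophoresis. Changes in either direction fitted relative to DMSO.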

[14] = ATG_BRE_CIS: Attagene CIS-FACTORIAL HepG2 Assay for human Bone Morphogenetic Protein (BMP) Response Element (BRE) (AID 2282933; active means hit-call score of the fitted dose curve at least 0.9, where 1 is the maximum; inactive means score below 0.9); details: HepG2 BMP response element reporter, Attagene transcription factor profiling; actives raise or lower the signal
Procedure, shortened: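 Endogenous transcription factor activity at a BMP response element was monitored in transfected HepG2 cells 24 h after dosing. Fluorescent RT-PCR products were resolved by capillary electrophoresis, and activity was fitted in both directions versus DMSO.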

[15] = ATG_E_Box_CIS: Attagene CIS-FACTORIAL HepG2 Assay for human Enhancer Box (E-box) (AID 2282936; active means hit-call score of the fitted dose curve at least 0.9, where 1 is the maximum; inactive means score below 0.9); details: HepG2 E-box cis-reporter transcription, actives raise or lower the signal
Procedure, shortened: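 HepG2 cells transiently transfected with multiplexed cis-element reporter units, dosed 24 h; reporter mRNA quantified by RT-PCR, 6-FAM labelling, HpaI digestion and capillary electrophoresis. E-box (USF1) signal fitted bidirectionally vs DMSO.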

[16] = ATG_M_61_CIS: Attagene CIS-FACTORIAL HepG2 Assay for M61 Transcription Factor (Internal Marker) (AID 2282937; active means hit-call score of the fitted dose curve at least 0.9, where 1 is the maximum; inactive means score below 0.9); details: HepG2 Attagene CIS-FACTORIAL M61 internal marker reporter; actives raise or lower the signal
Procedure, shortened: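 HepG2 cells transiently transfected with cis-element-driven multiple reporter transcription units, dosed for 24 h. Reporter mRNA measured by RT-PCR, 6-FAM primer-extension labelling, HpaI digestion and capillary electrophoresis; bidirectional fit versus DMSO baseline.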

[17] = ATG_EGR_CIS: Attagene CIS-FACTORIAL HepG2 Assay for human Early Growth Response 1 (EGR1) (AID 2282938; active means hit-call score of the fitted dose curve at least 0.9, where 1 is the maximum; inactive means score below 0.9); details: HepG2 Attagene CIS-FACTORIAL EGR reporter mRNA; actives raise or lower the signal
Procedure, shortened: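 HepG2 cells transiently transfected with cis-promoter-driven multiplexed reporter transcription units; reporter mRNA measured 24 h after compound dosing by RT-PCR, 6-FAM primer extension, HpaI digestion and capillary electrophoresis. Bidirectional fit versus DMSO baseline.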

[18] = ATG_Ets_CIS: Attagene CIS-FACTORIAL HepG2 Assay for human Erythroblast Transformation Specific (ETS) (AID 2282941; active means hit-call score of the fitted dose curve at least 0.9, where 1 is the maximum; inactive means score below 0.9); details: HepG2 ETS cis-reporter transcription, actives raise or lower the signal
Procedure, shortened: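 HepG2 cells transfected with multiple cis-regulated reporter units measuring endogenous ETS-driven transcription, 24 h after dosing. Reporter mRNA quantified by RT-PCR with capillary electrophoresis; bidirectional fit relative to DMSO.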

[19] = target: Cellular tumor antigen p53 (Homo sapiens) (UniProt P04637); experiment: TOX21_p53_BLA_p4_ratio: Tox21 HCT-116 p53 Agonism Beta-lactamase Assay, Ratio, Phase 4 (AID 2283601)
Procedure, shortened: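 HCT-116 p53 beta-lactamase reporter cells (4000/well) preincubated 5 h, then compound (217-fold dilution of DMSO stock) for 16 h at 37C. CCF4-AM substrate added 2 h at room temperature; 460/530 nm emission ratio fitted upward versus DMSO.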

[20] = target: Estrogen receptor (Homo sapiens) (UniProt P03372); experiment: NVS_NR_hER: NovaScreen (NVS) Nuclear Receptor Binding Assay for human Estrogen Receptor (ER) (AID 2283348)
Procedure, shortened: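 Radioligand competitive displacement binding to estrogen receptor from MCF7 extract, cell-free; 18 h after dosing, scintillation read-out. Primary screen in duplicate at 25 uM; actives followed up in concentration series; loss of signal vs DMSO.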

Measured: AC50

Sequence of Estrogen receptor (Homo sapiens) (P03372 whole entry, looked up): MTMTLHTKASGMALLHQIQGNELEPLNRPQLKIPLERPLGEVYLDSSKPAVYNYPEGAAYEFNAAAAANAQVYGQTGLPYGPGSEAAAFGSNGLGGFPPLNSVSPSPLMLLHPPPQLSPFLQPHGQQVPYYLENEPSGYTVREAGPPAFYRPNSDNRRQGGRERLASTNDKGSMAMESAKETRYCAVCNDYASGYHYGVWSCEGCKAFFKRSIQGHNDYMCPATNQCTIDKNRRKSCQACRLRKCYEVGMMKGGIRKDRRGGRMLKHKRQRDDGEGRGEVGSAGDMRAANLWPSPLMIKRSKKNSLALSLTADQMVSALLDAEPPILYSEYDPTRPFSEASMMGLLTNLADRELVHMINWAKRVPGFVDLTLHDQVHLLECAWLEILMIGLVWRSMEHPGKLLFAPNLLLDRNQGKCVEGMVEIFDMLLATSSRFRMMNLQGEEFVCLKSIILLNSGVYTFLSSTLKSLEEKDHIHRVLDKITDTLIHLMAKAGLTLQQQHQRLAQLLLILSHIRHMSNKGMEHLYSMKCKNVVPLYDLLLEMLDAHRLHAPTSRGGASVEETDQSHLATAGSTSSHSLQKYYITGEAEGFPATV
Sequence of CCAAT/enhancer-binding protein beta (Homo sapiens) (P17676 whole entry, looked up): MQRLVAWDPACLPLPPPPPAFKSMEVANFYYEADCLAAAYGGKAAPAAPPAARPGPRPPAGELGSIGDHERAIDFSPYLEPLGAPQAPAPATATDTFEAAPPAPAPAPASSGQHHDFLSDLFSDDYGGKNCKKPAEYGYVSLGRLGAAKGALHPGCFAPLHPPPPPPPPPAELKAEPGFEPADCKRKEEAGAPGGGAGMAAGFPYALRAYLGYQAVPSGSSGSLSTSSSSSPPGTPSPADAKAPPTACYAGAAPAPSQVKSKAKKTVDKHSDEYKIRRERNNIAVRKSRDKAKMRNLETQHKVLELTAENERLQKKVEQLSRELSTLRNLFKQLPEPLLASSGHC
Sequence of Cellular tumor antigen p53 (Homo sapiens) (P04637 whole entry, looked up): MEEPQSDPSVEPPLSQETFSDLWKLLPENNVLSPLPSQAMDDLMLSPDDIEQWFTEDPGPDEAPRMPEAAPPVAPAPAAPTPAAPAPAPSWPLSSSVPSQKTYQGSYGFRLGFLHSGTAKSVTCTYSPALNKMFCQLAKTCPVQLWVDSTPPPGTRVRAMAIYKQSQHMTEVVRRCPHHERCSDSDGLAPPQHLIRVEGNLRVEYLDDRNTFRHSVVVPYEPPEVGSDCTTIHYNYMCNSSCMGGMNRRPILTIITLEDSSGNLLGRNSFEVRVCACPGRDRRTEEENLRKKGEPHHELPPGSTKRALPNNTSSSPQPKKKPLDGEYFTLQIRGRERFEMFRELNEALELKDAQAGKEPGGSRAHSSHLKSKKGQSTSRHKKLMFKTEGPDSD

CCCCC(CC)COC(=O)C=Cc1ccc(OC)cc1 (configuration not stated)
inactive: [1] | [2] | [3] | [4] | [5] | [6] | [7] | [8] | [9]

CC1=NN(c2cc(Cl)c(S(=O)(=O)O)cc2Cl)C(=O)C1N=Nc1ccc(S(=O)(=O)O)cc1 (configuration not stated)
inactive: [10] | [11] | [12] | [13] | [14] | [15] | [16] | [17] | [18] | [1] | [2] | [4] | [5] | [6] | [7] | [19]

O=C(O)/C=C\C(=O)O
inactive: [10] | [11] | [12] | [13] | [14] | [15] | [16] | [17] | [18] | [8] | [9]

COc1cc(CNC(=O)CCCC/C=C/C(C)C)ccc1O
inactive: [1] | [2] | [3] | [4] | [6] | [7] | [19] | [8] | [9]

CC(C)(C)C(=O)C(=O)O
inactive: [20] | [2] | [6] | [7] | [19]

CC(C)(C)NC(=O)[C@@H]1CN(Cc2cccnc2)CCN1C[C@@H](O)C[C@@H](Cc1ccccc1)C(=O)N[C@H]1c2ccccc2C[C@H]1O
active: [1] 36.3 µM | [2] 40.8 µM | [3] 43 µM | [5] 33.2 µM | [6] 43.8 µM | [7] 37.5 µM | [19] 39.8 µM
inactive: [10] | [11] | [12] | [13] | [14] | [15] | [16] | [17] | [18] | [2] | [3] | [4] | [5] | [6]

Clc1ccccn1
inactive: [10] | [11] | [12] | [13] | [14] | [15] | [16] | [17] | [18] | [2] | [3] | [6] | [7] | [8] | [9]

COc1ccccc1Oc1c(NS(=O)(=O)c2ccc(C(C)(C)C)cc2)nc(-c2ncccn2)nc1OCCO
inactive: [1] | [2] | [3] | [6] | [8] | [9]

CCCc1c(OCCCCc2nn[nH]n2)ccc(C(C)=O)c1O
active: [11] 135 µM | [14] 180 µM | [2] 73.1 µM and 19.2 µM | [6] 26.6 µM | [19] 25.2 µM
inactive: [10] | [12] | [13] | [15] | [16] | [17] | [18] | [1] | [3] | [5] | [6] | [7] | [19] | [8] | [9]

CCCCn1cc[n+](C)c1
inactive: [10] | [11] | [12] | [13] | [14] | [15] | [16] | [17] | [18]

CC(=O)CC(=O)OC(C)(C)C
inactive: [20] | [1] | [2] | [3] | [4] | [5] | [6] | [19]

O=[N+]([O-])c1cc[n+]([O-])cc1
inactive: [20] | [1] | [2] | [3] | [5] | [6] | [7] | [19]

CC/C=C\CC1=C(C)CCC1=O
inactive: [10] | [11] | [12] | [13] | [14] | [15] | [16] | [17] | [18] | [2] | [3] | [4] | [6] | [7] | [19]

CCO[Si](OCC)(OCC)c1ccccc1
inactive: [10] | [11] | [12] | [13] | [14] | [15] | [16] | [17] | [18] | [1] | [3] | [4] | [6] | [7] | [19]

CCCCCCCCCCCCSC#N
inactive: [20] | [2] | [3] | [4] | [5]

COc1ccccc1OCC(O)CO (configuration not stated)
inactive: [10] | [11] | [12] | [13] | [14] | [15] | [16] | [17] | [18] | [1] | [2] | [4] | [6] | [7] | [19]
